From PubChem BioAssay (EPA / NIEHS)
Activity calls are given as the source filed them. How the source made its calls: active means hit-call score of the fitted dose curve at least 0.9, where 1 is the maximum; inactive means score below 0.9.

Read-out: Tumor necrosis factor receptor 1 (TNFRSF1A), TNFRSF1A (gene 7132)
Experiment: LTEA_HepaRG_TNFRSF1A: Life Technologies and Expression Analysis (LTEA) Assay for Tumor necrosis factor receptor 1 (TNFRSF1A) using HepaRG (AID 2283535)
Details: mRNA level, 48 h; actives raise or lower the signal
Protocol: LTEA_HepaRG is a cell based, multiplexed-readout assay that uses HepaRG, a human liver cell line, with measurements taken at 48 hours after chemical dosing on a 96-well plate.LTEA_HepaRG_TNFRSF1A is one of 102 assay component(s) measured in the LTEA HepaRG cell culture assay. It is a marker of Cell proliferation, survival, death.Data from the assay component LTEA_HepaRG_TNFRSF1A was analyzed into 1 endpoint. This assay endpoint, LTEA_HepaRG_TNFRSF1A, was analyzed with bidirectional fitting relative to DMSO as the negative control and baseline of activity. Using a type of inducible reporter, measures of mRNA induction for gain or loss-of-signal activity can be used to understand regulation of transcription factor activity. To generalize the intended target to other relatable targets, this assay endpoint is annotated to the cytokine receptor intended target family, where the subfamily is TNF receptor.
A total of 1060 chemcials from the ToxCast library were tested in eight-point concentration-response experiments. Cell culture and cytotoxicity assays were conducted at Thermo Fisher Scientific's Custom Services facility (Madison, WI). A single lot of human HepaRG cells (Thermo Fisher Scientific, Frederick, MD) was used for the cell culture experiments. 96-well format collagen type I coated plates of human HepaRG cells were prepared using established methods. Briefly, cryopreserved HepaRG cells were thawed, plated at a density of approximately 100,000 cells/well in HepaRG Thaw, Plate, and General Purpose media (HPRG770, Thermo Fisher Scientific), and incubated for 48 hours. 0.5% DMSO was selected as vehicle control to balance the requisite need of DMSO in HepaRG cultures to maintain differentiation (for example, baseline metabolism, proportions of hepatocytes vs. cholangiocytes), while enabling further hepatic receptor pathway activation (for example, PXR and CAR) in response to chemical exposure. 48 hours after plating, the culture medium was replaced with HepaRG Serum-Free Incudtion Media. Cells were exposed to each test chemical in duplicate and maintained in CO2 incubators for another 48 hours. Chemical plates were thawed to room temperature and 200x concentrations of treatment groups were prepared. 8-point conentration-reponse curves were made with the highest exposure at 100 uM, followed by half-log dilutions, all in 0.5% DMSO. Each test plate contained variouse controls, induction positive controls (1mM phenobarbital), cytotoxicity positive controls ([…] aflatoxin B1), vehicle controls (0.5% DMSO), and total lysis controls (0.5% DMSO). Cell morphology images were taken using an Essen IncuCyte FLR automated microscope, with six 96-well plates imaged in about 24 minutes. Images were captured and exported and JPEG files. Spent culture media was transfered to black-well plates for the LDH assay, and remaining media was sorted at -80 C for later use. Cells were treated with RLT buffer and frozen until shipped for gene expression analysis. Total RNA was isolated from the cell suspension in 75 uL of Buffer RLT (Qiagen, Germantown, MD 20874) by Quintiles/Expression Analysis (Durham, NC) using a custom isolation procedure. Total RNA from each plate well was transferred to a preamplification plate. Fluidigm's 96.96 Dynamic ArrayTM (Fluidigm, Amsterdam, the Netherlands) technology was used for gene expression analyses by quantitative reverse transcription polymerase chain reaction (qRT-PCR, performed by Quintiles/Expression Analysis, Durham, NC)89. Standard TaqManTM Assays (Applied Biosystems/ThermoFisher Scientific, Foster City, CA) were used to assess the expression of 93 genes selected based on their selectivity and sensitivity to important hepatic receptors known to be modulated by environmental chemicals; importance in human hepatocyte functionality; and hepatotoxicity. […]

| Structure (SMILES) | outcome | AC50 |
| --- | --- | --- |
| CCOP(=S)(OCC)Oc1ccc2c(C)c(Cl)c(=O)oc2c1 | inactive |  |
| C#CCC1=C(C)C(OC(=O)C2C(C=C(C)C)C2(C)C)CC1=O (stereo not given) | inactive |  |
| CCOP(=S)(OCC)Oc1ccc([N+](=O)[O-])cc1 | inactive |  |
| CN(C)NC(=O)CCC(=O)O | inactive |  |
| CCOP(=S)(Oc1cnc(C(C)(C)C)nc1)OC(C)C (stereo not given) | inactive |  |
| CCOC(=O)COc1cc(-c2nn(C)c(OC(F)F)c2Cl)c(F)cc1Cl | inactive |  |
| CCCCSP(=O)(SCCCC)SCCCC | inactive |  |
| CC(C)=CC1C(C(=O)OCN2C(=O)C3=C(CCCC3)C2=O)C1(C)C (stereo not given) | inactive |  |
| CCOC(=O)CC(SP(=O)(OC)OC)C(=O)OCC (stereo not given) | inactive |  |
| CCOP(=O)(OCC)Oc1cc(C)nc(C(C)C)n1 | inactive |  |
| CSc1nc(NC(C)C)nc(NC(C)C)n1 | inactive |  |
| CCOP(=S)(OCC)OC(Cl)C(Cl)(Cl)Cl (stereo not given) | inactive |  |
| CCOP(=S)(OCC)Oc1cc(C)nc(C(C)C)n1 | inactive |  |
| C[N+]1(C)CCCCC1 | inactive |  |
| CCC(CC)Nc1c([N+](=O)[O-])cc(C)c(C)c1[N+](=O)[O-] | inactive |  |
| CCCSP(=O)(OCC)SCCC | inactive |  |
| O=[N+]([O-])c1cc(C(F)(F)F)c(Cl)c([N+](=O)[O-])c1Nc1ncc(C(F)(F)F)cc1Cl | inactive |  |
| CSc1nnc(C(C)(C)C)c(=O)n1N | inactive |  |
| CCC(=O)Nc1ccc(Cl)c(Cl)c1 | inactive |  |
| CCc1cccc(CC)c1N(COC)C(=O)CCl | inactive |  |

| Structure (SMILES) | outcome | AC50 |
| --- | --- | --- |
| Cc1nn(-c2cc(NS(C)(=O)=O)c(Cl)cc2Cl)c(=O)n1C(F)F | inactive |  |
| CCOP(=O)(NC(C)C)Oc1ccc(SC)c(C)c1 (stereo not given) | inactive |  |
| O=C(O)c1cc(Oc2ccc(C(F)(F)F)cc2Cl)ccc1[N+](=O)[O-] | inactive |  |
| Nc1nc(N)nc(NC2CC2)n1 | inactive |  |
| CCc1cnc(C2=NC(C)(C(C)C)C(=O)N2)c(C(=O)O)c1 (stereo not given) | inactive |  |
| COc1cccc(C(=O)NN(C(=O)c2cc(C)cc(C)c2)C(C)(C)C)c1C | inactive |  |
| COc1cc(OC)nc(Sc2cccc(Cl)c2C(=O)O)n1 | inactive |  |
| C[Si](Cn1cncn1)(c1ccc(F)cc1)c1ccc(F)cc1 |  | 50 µM (active) |
| CNC(=O)ON=C(C)SC | inactive |  |
| CC(Oc1cccc(Cl)c1)C(=O)O (stereo not given) | inactive |  |
| C=C(C)[C@H]1Cc2c(ccc3c2O[C@@H]2COc4cc(OC)c(OC)cc4[C@@H]2C3=O)O1 |  | 50 µM (active) |
| CNC(=O)Oc1cccc2c1OC(C)(C)O2 | inactive |  |
| CCc1cccc(C)c1N(C(=O)CCl)C(C)COC (stereo not given) | inactive |  |
| CN(C)[C@@H]1C(=O)C(C(N)=O)=C(O)[C@@]2(O)C(=O)C3=C(O)c4c(O)cccc4[C@@](C)(O)[C@H]3[C@H](O)[C@@H]12 | inactive |  |
| S=C1NCCN1 | inactive |  |
| CCOP(=O)(SC(C)CC)N1CCSC1=O (stereo not given) | inactive |  |
| COP(=O)(OC)SCn1c(=O)oc2cc(Cl)cnc21 |  | 0.262 µM (active) |
| COc1ccc(C(=CC(=O)N2CCOCC2)c2ccc(Cl)cc2)cc1OC | inactive |  |
| COP(=O)(OC)OC(Br)C(Cl)(Cl)Br (stereo not given) | inactive |  |
| CC(COc1ccc(Oc2ccccc2)cc1)Oc1ccccn1 (stereo not given) | inactive |  |
